Only some compounds are listed: those with a hit (about 9.2% of all), similar ones and a draw of the others.
Rab9 prom act – qHTS Assay for Rab9 Promoter Activators | hit rate 2.8% among 320,000 | Huh7 Rab9 promoter-luciferase reporter, luminescence, 24 h | Potency, µM (series often up to 9.22 µM), without a hit: at the highest dose activation, negative = inhibition, hits mostly activators; note: % of control where 0% means no effect; nearly all actives have a fitted effect of over 60% in size
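Stable Rab9-luc Huh7, 1500 cells/well, 2 h settle; cmpd in DMSO, 24 h, 37 °C/5% CO2; luciferase reagent 10 min RT; luminescence.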
SMN2 splice enh – qHTS Assay for Enhancers of SMN2 Splice Variant Expression; AID 1458, 2008; HEK293 SMN2-luciferase splicing reporter, luminescence, 30-36 h; hit rate 2.8% among 210,000; Potency, µM (highest dose often 46.1 µM), without a hit: top-dose activity change, positive = activation, hits mostly activators; note: % of control where 0% means no effect; nearly all actives have a fitted effect of over 55% in size
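HEK293 cells carry an SMN2 minigene-luciferase reporter in which exon 7 inclusion puts luciferase in frame. Cells were seeded at 2000 cells/well, attached for 10-12 hours, then exposed to compounds for 30-36 hours at 37C before ONE-Glo luminescence.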
ELG1 DNA repair – qHTS screen for small molecules that inhibit ELG1-dependent DNA repair in human embryonic kidney (HEK293T) cells expressing luciferase-tagged ELG1; HEK293T ELG1-luciferase reporter, luminescence, 16 h; DNA damage induced by 5-fluorouridine; Potency, µM (top dose mostly 46.1 µM), inactives show top-dose activity change, negative = inhibition, hits mostly inhibitors; hit rate 2.3% among 330,000; note: % is set by controls: 0 for no effect and ±100 for the full control effect; nearly all actives have a fitted effect of over 55% in size
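DMSO vehicle served as the neutral condition. Each well held 2,000 cells given 5-fluorouridine plus compound; after 16 hr at 37 °C/5% CO2, ONE-Glo was added and luciferase measured 30 min later.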
ELG1 genotoxic – qHTS screen for small molecules that induce genotoxicity in human embryonic kidney (HEK293T) cells expressing luciferase-tagged ELG1 | HEK293T ELG1-luciferase reporter, luminescence, 16 h | Potency, µM (top dose mostly 46 µM), for inactives: top-dose activity change, positive = activation, actives largely listed as activators | hit rate 1.3% among 330,000; note: % of control where 0% means no effect; nearly all actives have a fitted effect of over 60% in size
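ELG1-luciferase HEK293T cells, 2,000/well; compound pinned in; 16 hr, 37 °C, 5% CO2; ONE-Glo, 30 min RT; luminescence on CCD imager.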
NPC1 promoter act – qHTS Assay for NPC1 Promoter Activators. Huh7 NPC1 promoter luciferase reporter, 24 h. Potency, µM (highest dose often 9.22 µM), without a hit: at the top dose activation, actives largely listed as activators. AID 485313, 2010. hit rate 2.4% among 320,000; note: % of control where 0% means no effect; nearly all actives have a fitted effect of over 60% in size
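Stable NPC1-promoter luciferase Huh7 line; cpd (DMSO) 24 h, 37 °C, 5% CO2; Amplite luciferase reagent 10 min RT; luminescence readout. qHTS format.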
FLuc counter – qHTS profiling assay for firefly luciferase inhibitor/activator using purifed enzyme and Km concentrations of substrates (counterscreen for miR-21 project). Potency, µM (top dose mostly 57.5 µM), for inactives: at the top dose activity change, negative = inhibition, hits mostly inhibitors. hit rate 6.9% among 360,000. purified FLuc, Km substrates, luminescence inhibition. Luciferin 4-monooxygenase (Photinus pyralis), P08659;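 note: plate controls were vehicle for no effect and reference inhibitor for full effect; nearly all actives have a fitted effect of over 55% in size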
Target sequence (P08659 whole entry, looked up): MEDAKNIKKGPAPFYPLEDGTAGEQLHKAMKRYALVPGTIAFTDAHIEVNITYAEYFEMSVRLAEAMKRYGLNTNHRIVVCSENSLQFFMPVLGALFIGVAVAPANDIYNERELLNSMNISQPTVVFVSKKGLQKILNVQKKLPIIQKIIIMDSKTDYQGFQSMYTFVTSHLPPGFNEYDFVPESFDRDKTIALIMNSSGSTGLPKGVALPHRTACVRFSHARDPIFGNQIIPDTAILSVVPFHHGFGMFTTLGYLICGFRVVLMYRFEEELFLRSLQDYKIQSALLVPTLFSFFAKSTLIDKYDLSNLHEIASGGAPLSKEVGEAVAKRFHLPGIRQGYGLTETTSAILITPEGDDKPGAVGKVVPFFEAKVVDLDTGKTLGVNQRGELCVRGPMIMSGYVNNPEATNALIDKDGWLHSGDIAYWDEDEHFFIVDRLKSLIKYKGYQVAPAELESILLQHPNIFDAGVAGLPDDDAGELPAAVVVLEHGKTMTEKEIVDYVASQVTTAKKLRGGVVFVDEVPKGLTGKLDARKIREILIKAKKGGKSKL
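Purified P. pyralis luciferase (10nM final) with 10uM D-luciferin and 10uM ATP (Km levels) in 50mM Tris acetate pH 7.5, 10mM Mg acetate, 0.01% Tween-20, 0.05% BSA; qHTS 6-point titration, ~60 µM downward; luminescence read.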
Numbers without * were called inactive; u = inconclusive; x = not tested or not shown; [ ] = another dose, or the depositor's remark. Calls come from the whole dose curve; as a rule, active = well fitted curve in the direction sought with a large enough effect; inconclusive = small, poorly fitted or top-dose-only effect, or another doubt; inactive = no such curve, though single readings can be large; an effect the other way counts as inactive or inconclusive. Potency is the fitted concentration of half-maximal effect.

SMILES	Rab9 prom act	SMN2 splice enh	ELG1 DNA repair	ELG1 genotoxic	NPC1 promoter act	FLuc counter
N#CCC(=O)N/N=C/c1ccc(OC2CSC2)cc1	8%	5%	15%	4%	1%	-12%
O=C(Nc1ccc(-c2nc3cc(NC(=O)c4ccccc4F)ccc3o2)cc1)c1ccccc1F	x	x	x	x	x	-2%
O=C(/C=C/c1ccccc1)N/C(=C/c1ccccc1)C(=O)NCCCO	-6%	-8%	0%	-2%	-4%	3%
Cc1cc(C)cc(NC(=O)C(=O)NCCCN2CCCC2=O)c1	u	x	u	13µM*	u	u
CCOc1ccc2oc(C(=O)OCC(=O)NC3CCCC3)c(C)c2c1	2%	x	u	-1%	-1%	0%
CCOC(=O)c1[nH]c(C)c(CCC(=O)Nc2cccc(SC)c2)c1C	x	x	x	x	x	-16%
Cc1c(C(=O)NNC(=S)Nc2cccc(Cl)c2)nnn1-c1ccccc1	0%	36%	17%	0%	-7%	u
CCOc1ccc(NC(=O)CC2C(=O)N(c3ccc(OC)cc3)C(=O)N2CCC2=CCCCC2)cc1 (stereo not drawn)	x	1%	x	x	x	-2%
O=C(/C=C/c1ccc(Cl)cc1)NC(=S)Nc1ccccc1C(=O)O	-1%	x	-3%	0%	-3%	u
CCOC(=O)c1c(C)[nH]c(C(=O)OCC(=O)NCc2ccccc2)c1C	x	x	0%	0%	x	x
C=CCN=c1scc(-c2ccco2)n1/N=C/c1ccc(O)c(O)c1O	u	x	u	u	20%	4.8µM*
CCN(CC)S(=O)(=O)c1ccc2nc(NC(=O)c3cccs3)sc2c1	u	u	u	u	23%	15µM*
COc1ccc(Cn2c(=O)[nH]c3cc(C(=O)N4CCN(c5ccccc5OC)CC4)ccc3c2=O)cc1	-3%	x	21µM*	-28%	-17%	0%
CCc1ccc(CNC(=O)c2ccc3c(c2)c(C)c(C)n3Cc2ccccc2)cc1	x	x	x	x	x	-7%
O=c1c2cc(Cl)ccc2nc(-c2ccc([N+](=O)[O-])cc2)n1O	1%	-42%	18µM*	-10%	-5%	u
Cc1cc(-c2ccccc2)nc(SCC(=O)c2cccc([N+](=O)[O-])c2)n1	-5%	-10%	-27%	-6%	2%	0%
CCOC(=O)C(C)N1C(=O)S/C(=C/c2cc(C)n(-c3ccccn3)c2C)C1=O (stereo not drawn)	2.2µM*	29%	u	u	2.5µM*	8.5µM*
CCn1cc(C(=O)O)c(=O)c2cc(F)c(N3CCN(C(=S)NC(=O)c4ccccc4F)CC3)cc21	-1%	x	u	-4%	2%	1%
CCOc1ccc(N(CC(=O)Nc2cccc(N(C)S(C)(=O)=O)c2)S(=O)(=O)c2ccccc2)cc1	-1%	-27%	13µM*	-11%	-3%	-2%
CCC1CCCCN1C(=O)Cn1nc([N+](=O)[O-])c(Cl)c1C (stereo not drawn)	-4%	6%	-5%	13%	-4%	-2%
CCC12CN3CC(C)(CN(C1)C3c1c(C)n(C)c3ccccc13)C2=O (stereo not drawn)	x	11%	x	x	x	-2%
O=C(Nc1nc2ccccc2s1)c1ccc(F)cc1	0.32µM*	x	u	2.6µM*	0.71µM*	1.1µM*
C[C@H](CO)N1C[C@H](C)[C@@H](CN(C)S(=O)(=O)c2cccs2)Oc2c(NC(=O)Cc3ccccc3)cccc2C1=O	x	x	23%	6%	x	x
COc1ccc(C(=O)O/N=C(\N)c2cccc(C)c2)cc1OC	u	x	u	u	u	21µM*
CCCCOc1ccc(CSc2nnc(C)n2N)cc1[N+](=O)[O-]	26%	x	u	14%	20%	7.6µM*
SMILES	Rab9 prom act	SMN2 splice enh	ELG1 DNA repair	ELG1 genotoxic	NPC1 promoter act	FLuc counter
O=C(c1ccco1)N1CCN(c2nc3c(F)cc(F)cc3s2)CC1	x	x	x	x	x	24µM*
COc1cccc(-c2noc(-c3cccs3)n2)c1	1µM*	13µM*	u	1.3µM*	u	2.1µM*
Cc1ccc(NC(=O)C(=O)NCC(c2cccnc2)N2CCN(c3ccccc3F)CC2)cc1Cl (stereo not drawn)	x	x	x	x	x	-2%
COc1ccc(OCC(=O)Nc2nonc2NC(=O)COc2ccc(OC)cc2)cc1	2%	14%	9%	2%	1%	1.9µM*
CCc1ccc(N2CCN(S(=O)(=O)CC34CCC(CC3=O)C4(C)C)CC2)cc1 (stereo not drawn)	0%	x	-21%	3%	-4%	11%
Cc1c(C(=O)NCc2c(F)cc(F)cc2F)oc2ccc(S(=O)(=O)N3CCOCC3)cc12	2%	x	29µM*	-17%	-4%	-2%
CCOC(=O)c1[nH]c2c(c1Cc1ccccc1OC)C(=O)CC(c1ccccc1)C2 (stereo not drawn)	x	5%	x	x	x	-12%
CCCCN=C(C)c1c(O)c2ccccc2oc1=O	4µM*	u	u	u	u	19µM*
COc1ccc(N2C(=O)CC(C)(C)CC2=O)cc1OC	-8%	x	5%	0%	3%	0%
O=C(CN1CCN(CC(=O)Nc2ccccc2F)CC1)Nc1ccc(Cl)c(C(F)(F)F)c1	x	x	x	x	x	-3%
CC(=O)Nc1ccc(C(=O)OCCc2ccccc2)cc1	18%	x	u	u	17%	12µM*
CCc1sc(/C=C(/C#N)C(N)=S)cc1[N+](=O)[O-]	-7%	-17%	-28%	1%	-4%	u
O=C(Nc1ccc(C(=O)c2ccccc2)cc1)c1ccccc1	2µM*	x	u	u	3.5µM*	11µM*
O=c1c(C(c2ccccc2)c2c(O)nc3n(c2=O)CCS3)c(O)nc2n1CCS2	1%	-7%	-4%	2%	-8%	-2%
CCOC(=O)C(Cc1c[nH]c2ccccc12)NC(=O)COc1ccc(CC)cc1 (stereo not drawn)	x	-11%	x	x	x	-21%
Cc1ccc(-n2cc(CNCCN3CCOC3=O)c(-c3ccc(F)cc3)n2)cc1	14%	x	u	0%	-2%	7.6µM*
O=C(N/N=C/c1cccnc1)c1cc(Br)ccc1O	4µM*	x	u	u	3.2µM*	4.8µM*
CCOc1ccc(/C=C2\SC(=S)N(C(C(=O)O)c3ccccc3)C2=O)cc1OC (stereo not drawn)	-11%	x	0%	2%	-1%	19µM*

Bioassay records from PubChem.
